Assay outcomes from PubChem.
FBPA Giardia inh: Giardia lamblia aldolase inhibition. purified Giardia FBPA. Potency, µM (top dose mostly 59.6 µM), actives largely listed as inhibitors. hit rate 0.71% among 290,000. AID 2451; further: nearly all actives have a fitted effect of over 55% in size
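Giardia FBPA (40 nM reagent) was preincubated 10 min at RT with compound (up to 57.5 uM final), then substrate plus GAPDH/TPI/NAD/arsenate coupling system with diaphorase/resazurin was added; resorufin fluorescence (525/598 nm) was read after 20 min.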
AmpC inh detg: blocks E. coli AmpC beta-lactamase in detergent assay; AID 485294; Potency, µM (doses to about 114 µM), usual class: inhibitors; AmpC hydrolysis of nitrocefin, absorbance 480 nm, 0.01% Triton; hit rate 0.041% among 370,000; further: nearly all actives have a fitted effect of over 25% in size
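20 mM phosphate pH 7.0 + 0.01% (detergent screen) or 0.0001% Triton X-100; 5.3 nM AmpC reagent; cpd preinc 15 min RT; nitrocefin (800 uM stock) to start; A480 q20 s × 4 min; Activity was normalised to no-enzyme and no-compound control wells.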
AMA1-RON2 inh: inhibitors of Plasmodium falciparum AMA1-RON2 interaction; AlphaScreen AMA1-biotinylated RON2 peptide binding; Potency, µM (titrated, usually from 58.2 µM), hits mostly inhibitors; hit rate 0.2% among 360,000; AID 720542; further: nearly all actives have a fitted effect of over 45% in size
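AMA1 (3D7) with his tag at 25 nM final met compounds first, then biotinylated RON2 peptide at 25 nM; detection used donor plus acceptor beads, 10 µg/mL apiece, read by AlphaScreen after 30 min at room temperature.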
AmpC inh no detg: inhibitors of E. coli AmpC beta-lactamase without detergent; P00811; AmpC nitrocefin hydrolysis, absorbance 480 nm, 0.0001% Triton; Potency, µM (top dose mostly 57.1 µM), actives largely listed as inhibitors; hit rate 0.52% among 330,000; further: nearly all actives have a fitted effect of over 20% in size
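AmpC (5.3 nM in the dispensed reagent) in 20 mM phosphate pH 7.0 with 0.01% (detergent screen) or 0.0001% Triton X-100 was preincubated with compounds for 15 min at room temperature. Nitrocefin was then added from an 800 uM solution, and hydrolysis was followed at 480 nm.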
LmPK inh: inhibitors of Leishmania mexicana pyruvate kinase | Potency, µM (highest dose often 57.5 µM), usual class: inhibitors | hit rate 0.37% among 290,000 | purified LmPK, Kinase-Glo ATP luminescence, 1 h | AID 1721
Target sequence (Q27686 whole entry, looked up): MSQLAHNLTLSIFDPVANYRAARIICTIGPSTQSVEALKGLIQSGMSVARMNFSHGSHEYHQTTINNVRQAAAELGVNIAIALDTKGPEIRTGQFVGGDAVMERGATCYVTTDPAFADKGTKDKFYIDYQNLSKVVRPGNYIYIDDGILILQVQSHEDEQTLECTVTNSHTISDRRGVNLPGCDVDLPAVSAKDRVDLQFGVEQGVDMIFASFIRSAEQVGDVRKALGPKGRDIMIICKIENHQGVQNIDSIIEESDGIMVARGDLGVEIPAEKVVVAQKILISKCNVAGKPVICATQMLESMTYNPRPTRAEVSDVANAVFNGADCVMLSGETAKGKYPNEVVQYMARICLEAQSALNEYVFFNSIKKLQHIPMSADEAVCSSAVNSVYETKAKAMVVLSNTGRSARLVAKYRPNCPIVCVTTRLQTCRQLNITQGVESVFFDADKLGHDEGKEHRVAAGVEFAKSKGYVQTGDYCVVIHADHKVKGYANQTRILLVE
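ATP generated from ADP (0.1 mM) and PEP (0.5 mM) by 0.1 nM LmPK over 1 h at room temperature (pH 7.2 imidazole buffer) was detected by coupled luciferase luminescence. Values were normalized to uninhibited and no-enzyme wells.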
Hits are given with their value; . = inactive; ? = inconclusive; / = no result given; [ ] = remark or other dose. A selection: hits, their analogues and other compounds. The true share with any hit is near 1.3%. The call rests on the fitted dose curve; in most records, active means well fitted curve in the direction sought with a large enough effect; inconclusive means small, poorly fitted or top-dose-only effect, or another doubt; inactive means no such curve, though single readings can be large; an effect the other way counts as inactive or inconclusive.

SMILES	FBPA Giardia inh	AmpC inh detg	AMA1-RON2 inh	AmpC inh no detg	LmPK inh
Cc1ccc(Nc2nnc(SCC(=O)c3ccc(O)cc3O)s2)cc1	.	.	.	11µM	.
NS(=O)(=O)c1ccc(O)c(N2C(=O)c3cccc4c(C(=O)c5ccccc5)ccc(c34)C2=O)c1	.	.	/	10µM	.[11.5 µM]
Cc1nc2ncccn2c1-c1csc(Nc2ccc(N(C)C)cc2)n1	.	.	14µM	.	.
CC(C)C[C@@H]1NC(=O)[C@H](Cc2ccc(O)cc2)NC(=O)c2cc([N+](=O)[O-])cc(I)c2NCCC[C@@H](C(N)=O)NC1=O	.	?	.	4µM	.
COc1ccc2c(c1)C(CC(C)=O)N(c1ccc(-c3cccs3)cc1)C(c1ccsc1)=C2 (configuration not stated)	/	/	.	/	/
COc1ccc(CN2C(=O)NC(=O)/C(=C/c3ccoc3)C2=O)cc1	.	.	.	10µM	.
S=c1[nH]ncn1/N=C/c1cccc(Oc2ccccc2)c1	.	.	.	.	10µM
CCC(C)c1ccc(-n2c(=O)c3ccccc3n3c(=S)[nH]nc23)cc1 (configuration not stated)	.	.	.	.	.
CCN(Cc1ccccc1)c1cc2c(c3c1ccn3C)C1CCC2C1 (configuration not stated)	/	/	20µM	/	/
CC(C)(C)C1CCc2c(sc3nc(SCC(=O)O)nc(N)c23)C1 (configuration not stated)	.	.	.	.	25.1µM
CC12CCC=CC1C(c1ccc3ccccc3c1C=Cc1ccccc1)N(Cc1ccccc1)C2=O (configuration not stated)	.	/	/	/	/
CC(C)c1ccc(/C=N/NC(=O)c2ccccn2)cc1	.	.	.	.	14.1µM
COc1cc(OC)c2c(-c3ccccc3)cc(=O)oc2c1C(CC(=O)N1CCOCC1)c1ccc(N(C)C)cc1 (configuration not stated)	.	.	?	.	.
O=C(CN1CCCCC1)Nc1cccc(-n2cnnn2)c1	.	.	.	0.14µM	.
O=C(Nc1cccc(O)c1)c1noc2c1CCCCC2	.	.	.	.	11µM
Nc1cccnc1Sc1ccc(Cl)cc1	.	.	.	.	.
CCc1cccc(NC(=O)CSc2ncc3c(n2)-c2ccccc2N(CC)S3(=O)=O)c1	/	.	/	/	/
COc1ccc(N(CC(=O)Nc2ccc3c(c2)OCCO3)S(=O)(=O)c2cccnc2)cc1	.	.	.	39.8µM	.
Cc1cc2oc(C(=O)Nc3c(C(=O)Nc4ccccc4)oc4ccccc34)cc(=O)c2cc1C	/	.	/	/	/
CNc1cc(-c2cccc(C(=O)N3CCOCC3)c2)ncn1	/	/	.	/	/
COc1ccc(-n2ncc(C(=O)Nc3cccc(C(F)(F)F)c3)c2C2CCN(C(=O)OC(C)(C)C)CC2)cc1	/	.	/	/	/
CCCCCCn1c(=O)c(F)cn(Cc2ccc(OC)c([N+](=O)[O-])c2)c1=O	.	.	.	0.14µM	.
CC1=C/C(=N\OS(=O)(=O)c2ccccc2)C(C)=CC1=O	7.9µM	.	?	.	.
COc1ccc(-c2n[nH]c(=S)n2-c2ccccc2C)cc1OC	.	.	.	.	?
S=c1[nH]nc(COc2ccccc2)n1/N=C/C=C/c1ccco1	?	.	.	16µM	.
SMILES	FBPA Giardia inh	AmpC inh detg	AMA1-RON2 inh	AmpC inh no detg	LmPK inh
C#CCNC(=O)c1ccc2sc([C@@H]3O[C@H](CO)[C@H](O)[C@H](O)[C@H]3O)nc2c1	/	/	.	/	/
CN(c1ccccc1)S(=O)(=O)c1ccc(C(=O)NCC2CCCO2)cc1 (configuration not stated)	.	.	.	.	.
O=c1ccc2nc3ccccc3sc-2c1	/	/	14µM	/	/
O=C(CCn1cnnn1)N1CCCC(Nc2ccc(F)cc2)C1 (configuration not stated)	.	.	.	.	.
O=c1cc(-c2ccc(O)cc2)oc2c(-c3c(O)cc(O)c4c(=O)cc(-c5ccc(O)cc5)oc34)c(O)cc(O)c12	/	/	.	.	/
Cc1nc2ccc(S(=O)(=O)CCC(=O)Nc3ccc(C(C)C)cc3)cc2s1	/	.	/	/	/
O=c1[nH]c2ccc(Cl)cc2c(-c2ccccc2)c1SC(=S)N1CCCCC1	.	.	.	10µM	.
Cc1ccc(CNc2ccc(O)cc2)cc1	3.54µM	.	.	.	.
O=C(COc1ccccc1F)Nc1ccccc1C(=O)NC1CC1	/	.	.	.	/
COc1ccc(OC)c(-n2c(-c3ccccc3)n[nH]c2=S)c1	.	.	.	.	2.2µM
O=C1NC(=O)C(=Cc2cc3c(cc2[N+](=O)[O-])OCO3)C(=O)N1	.	50.1µM	.	?	.
Cc1ccc(S(=O)(=O)c2cc(OC(=O)c3ccco3)ccc2OC(=O)c2ccco2)cc1	.	.	.	12.6µM	.
S=c1[nH]nc(-c2ccccc2)n1Cc1ccccc1	.	?	.	.	10µM
COc1ccc2[nH]c(C(=O)Nc3cccc(C)n3)cc2c1	.	.	.	.	28µM
O=C(COc1ccc(Br)cc1)Nc1ccccc1C(=O)NC1CC1	/	?	.	3.2µM	/
CCCCCCSc1ccc([C@H]2N[C@@](CC(C)C)(C(=O)OC)[C@H]3C(=O)N(C)C(=O)[C@@H]23)cc1OC	/	?	.	.	/
O=C(Cc1ccc(F)cc1)NCCc1csc2nc(-c3ccccc3F)nn12	/	.	/	/	/
Cc1cc(C(=O)Nc2ccccc2)oc1C	/	.	.	.	15.8µM
CCOC(=O)c1c(NC(=O)C2=C(C)NC(=S)NC2c2ccc(CC)cc2)sc(C)c1C (configuration not stated)	.	.	/	13µM	.
O=S(=O)(c1ccccc1Cl)N1CCCC1c1nc(-c2ccc(Cl)cc2)no1 (configuration not stated)	.	.	.	0.316µM	.
NS(=O)(=O)c1cccc(NS(=O)(=O)c2ccc(/C=C/C(=O)OCC(=O)c3ccccc3)cc2)c1	.	.	.	3.55µM	.
COc1ccc(CCNC(=O)CSc2n[nH]c(N)n2)cc1OC	.	?	.	.	.
CCn1c(-c2ccco2)n[nH]c1=S	?	.	.	.	.
CC(C)[C@H](NC(=O)[C@H](CC(=O)O)NC(=O)CNC(=O)[C@@H](N)CCCN=C(N)N)C(=O)O	.	/	/	/	/
CN(C)c1ccc(/C=N/NC(=O)c2ccn(C)n2)cc1	.	.	.	.	.
SMILES	FBPA Giardia inh	AmpC inh detg	AMA1-RON2 inh	AmpC inh no detg	LmPK inh
Cc1ccc(-c2c(C(=O)N3CCN(c4ccc(F)cc4)CC3)oc(=O)c3ccccc23)cc1	/	.	/	/	/
COc1ccc(C2CC(=O)Oc3c(C(CCN4CCCC(C)C4)c4ccc(N(C)C)cc4)c(OC)cc(OC)c32)cc1 (configuration not stated)	.	.	17.8µM	.	.
O=[N+]([O-])c1cc([N+](=O)[O-])c(Oc2cc(Cl)cc(Cl)c2)cc1NN1CCCCC1	/	.	.	.	/
CC(C)C[C@H]1CN(CCCC[C@@H]2CNC(=O)C(=O)N2CCc2ccccc2)C(=O)C(=O)N1CCc1ccccc1	/	/	.	/	/
CCOC(=O)C1CCN(c2ncnc3nc[nH]c23)CC1	.	.	.	.	.
CCN(CC)CCCN(Cc1cc2cc(OC)c(OC)cc2[nH]c1=O)C(=O)Nc1ccccc1	.	.	.	.	.
O=C(NCC(F)(F)F)C1C(=O)Nc2ccccc2C(=O)N1Cc1ccccc1 (configuration not stated)	/	/	.	/	/
NC(Cc1ccc(Cl)cc1)c1csc(Nc2ccc(C(=O)NCCCO)cn2)n1 (configuration not stated)	/	/	.	/	/
O=C(CCN=C1NS(=O)(=O)c2ccccc21)OCc1nnc(-c2ccc([N+](=O)[O-])cc2)o1	/	/	.	.	/
